NadD block = blocks S. aureus nicotinate mononucleotide adenylyltransferase. purified NadD enzyme, colorimetric absorbance read-out. inhibition, % at 20 µM. actives 0.78% (n = 360,000); in the data active = inhibition above about 26%
rCAG binder = r(CAG) repeat RNA binding; actives 1.3% (n = 370,000); AID 651821; TO-PRO-1 dye displacement fluorescence; inhibition, % at 3 µM;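 active = inhibition above the plate cutoff, the mean of all test compounds on that plate plus 3 SD, cut at about 35% in these data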;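 note: higher means more dye released from RNA so lower well fluorescence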
MsrA inhibitor = bovine MsrA inhibition. purified bovine MsrA, absorbance read-out. AID 651718. inhibition, % at 15.5 µM. actives 0.75% (n = 360,000); in the data active = inhibition above about 4.5%
MsrA act = activators of bovine methionine sulfoxide reductase A. activation, % at 10.6 µM. purified bovine MsrA, absorbance read-out. actives 0.3% (n = 360,000); in the data active = activation above about 7.5%
Each line names hits and unclear results; the compound was inactive in the other large screens; ! = a repeat was not active. Most compounds without a hit are left out; they make up all but 2.7% or so of the library.

N=c1oc2c3c4c(cc2cc1C(=O)Nc1ccccc1)CCCN4CCC3	NadD block 31.5 (no result: rCAG binder, MsrA inhibitor)
Cn1nc(-c2ccccn2)nc2c(=O)n(C)c(=O)nc1-2	MsrA act 59
Cc1nn(C)c(C)c1Nc1ccc(N2C(=O)C3CC=CCC3C2=O)cc1[N+](=O)[O-] (centres undefined)	none
O=C(CN1C(=O)NC2(CCCC2)C1=O)N1CCc2ccccc2C1	none
CCN(C(=O)COC(=O)c1c(NC(C)=O)sc(C)c1C)c1c(N)n(Cc2ccccc2)c(=O)[nH]c1=O	none
N#C/C(=C\c1ccc(N2CCCCC2)c([N+](=O)[O-])c1)c1nn(-c2ccccc2)c(N)c1C#N	none
CC1=C(C(=O)OCCC#N)C(c2cc3c(cc2Br)OCO3)NC(=O)N1 (centres undefined)	none
O=C(NCCO)c1ccc2nc(-c3ccco3)c(-c3ccco3)nc2c1	rCAG binder 54
Nc1[nH]c(C(=O)c2ccc(Br)cc2)c(-c2ccccc2Br)c1C(=O)NCCc1c[nH]c2ccccc12	none (no result: NadD block, MsrA act)
COc1ccc(CCC[C@@H](CCC(=O)N(c2ccccc2)c2ccccc2)CCc2ccccc2)cc1	none (no result: NadD block, MsrA inhibitor, MsrA act)
COc1cc(/C=C2\C(=N)N3N=C(S(C)(=O)=O)SC3=NC2=O)ccc1OCCOc1ccc(C)cc1	NadD block 33.4
Clc1cccc(-c2cc3nc4c(c(N5CCOCC5)n3n2)CCCC4)c1	MsrA inhibitor 4.8
C/C(=N\NC(=O)c1nnn(-c2nonc2N)c1CN(C)c1ccccc1)c1ccccc1O	NadD block 36
CCC(=O)OC1(C)C(=O)C2=COC(c3ccc(OC)cc3)=CC2=C(Br)C1=O (centres undefined)	MsrA act 10.1
Cc1ccc2nc(N3C(=O)C(O)=C(C(=O)c4ccc(C)o4)C3c3ccc(O)cc3)sc2c1 (centres undefined)	rCAG binder 69.3
Cc1ccc(C(=O)Nc2nnc(CC(=O)N/N=C/c3ccc(O)c(O)c3)s2)cc1	NadD block 36.6
CC(/C=C(\NC(=O)c1ccccc1)C(=O)N=Nc1c(O)[nH]c2ccc(C)cc12)=C\c1ccccc1	NadD block 39
COc1cc(/C=C2\C(=N)N3N=C(N4CCOCC4)SC3=NC2=O)ccc1OC(=O)c1ccccc1	NadD block 37.2
CCN(CC)c1ccc(N=Cc2ccc(N(CC)CC)cc2O)cc1	MsrA inhibitor 4.6
CC(NC(=O)OCc1ccccc1)c1ccccc1 (centres undefined)	none
CN(C)C(CNC(=O)c1cccc(S(=O)(=O)NCc2ccccc2)c1)c1ccco1 (centres undefined)	none
Cc1ccc(C(=O)CCC(=O)OCC(=O)N(C)c2c(N)n(Cc3ccccc3)c(=O)[nH]c2=O)cc1	none
Cn1cc(C2(c3c[nH]c4ccccc34)CCN(C(=O)OC(C)(C)C)CC2)c2ccccc21	none (no result: NadD block, MsrA inhibitor, MsrA act)
COc1ccc(/C=C/C(=O)NC(=S)Nc2ccc(S(N)(=O)=O)cc2)cc1	none
COc1cc(C2Nc3cccc4cccc(c34)N2)cc(OC)c1O	NadD block 31.7, rCAG binder 36.0
COc1ccc(/C=C/C(=O)c2ccc[nH]2)c(OC)c1OC	MsrA inhibitor 4.6
O=C(c1ccccc1F)N1CCN(c2cnn(-c3cccc(Cl)c3)c(=O)c2Cl)CC1	none
COC(=O)c1ccc(C2Nc3cccc4cccc(c34)N2)cc1	NadD block 40.4
Cc1cccc(C)c1-n1nnnc1-c1nc2cc3ccccc3cc2[nH]c1=O	none
Cn1c(SCCc2ccccc2)nnc1-c1ccco1	none (no result: NadD block, MsrA inhibitor, MsrA act)
COc1ccc(C(=O)c2ccccc2)c2c(O)ccc(C(=O)c3ccccc3)c12	NadD block 31
CCc1ccc(/C=C2/SC(=S)N(CC(=O)Nc3nc4ccccc4s3)C2=O)cc1	NadD block 50.2, MsrA act 13.3
O=C(COC(=O)c1ccccn1)NC(=O)c1ccccc1	none
O=C(NC(=S)Nc1ccccc1O)c1ccc(Cl)cc1Cl	none
O=C(NC1CCCC1)C1c2ccccc2OCC(=O)N1CCc1c[nH]c2ccccc12 (centres undefined)	none
c1coc(-c2nc3ccccc3nc2-c2ccco2)c1	rCAG binder 52
CCOC(=O)c1sc(=S)[nH]c1C	MsrA act 8.4
O=S(=O)(Nc1nc2ccccc2s1)c1ccc(Cl)s1	rCAG binder 43.7
Cc1ccc(-c2csc(Nc3ccc(C(=O)O)cc3)[n+]2Cc2ccccc2)cc1	NadD block 44.3
NC(=O)[C@@H]1CCCCNc2c(I)cc([N+](=O)[O-])cc2C(=O)N[C@@H](CCC(=O)O)C(=O)N[C@@H](CO)C(=O)N1	rCAG binder 46
O=C(NC1CC1)C1=C[C@H](c2ccc(Br)cc2)C[C@H](OCc2ccc(CO)cc2)O1	none
COc1ccc(-c2cc(-c3ccccc3)nc(SCC(=O)Nc3ncc(C)s3)c2C#N)cc1	NadD block 33.8
COc1ccc(O)c(C(=O)c2cnn(-c3ccccn3)c2)c1	none
O=C(O)c1ccccc1-c1c2cc(I)c(=O)c(I)c-2oc2c(I)c(O)c(I)cc12	NadD block 28.5!
O=C(O)CCC(=O)Nc1nc2nccc(-c3ccccc3)n2n1	none
O=C1C(=Cc2ccc(Br)o2)C(=O)c2ccccc21	NadD block 33.3 (no result: rCAG binder, MsrA inhibitor)
Cc1ccc2c(c1)C(c1ccc(F)cc1)N(C(=O)c1cc3ccccc3oc1=O)CC(=O)N2 (centres undefined)	none
Cc1cc(NC(=O)CCC(=O)N(CC(=O)NC2CCCC2)c2ccc(C)c(F)c2)no1	none
CC1=C/C(=C\c2ccc(Br)o2)C(=O)O1	none
CC(Sc1nnc(NC2CCCCC2)s1)C(=O)Nc1ccc2c(c1)C(=O)c1ccccc1C2=O (centres undefined)	NadD block 37.6
Cc1ccccc1OCc1nnc(SCC(=O)NCc2ccccc2)n1C	none
CCN1CCN(Cc2ccc(NC(=O)c3ccc(C)c(NC(=O)c4ccno4)c3)cc2C(F)(F)F)CC1	none
CC(/C=C1\SC(=S)N(CCC(=O)Nc2ccccc2O)C1=O)=C\c1ccccc1	NadD block 33.7
CCc1cc2c(=O)c(Oc3ccccc3F)c(C)oc2c(CN(C)C)c1O	MsrA inhibitor 6.7
O=C(N/N=C/c1ccc2c(c1)OCCO2)c1ccncc1	MsrA inhibitor 4.5
COc1cc(NC(=O)CN(c2cc(C)cc(C)c2)S(=O)(=O)c2c(C)[nH]c(=O)[nH]c2=O)cc(OC)c1	none
Cc1nccn1S(=O)(=O)c1ccc(Br)cc1Br	MsrA inhibitor 5.5
CCc1nnc(NS(=O)(=O)c2ccc(NS(=O)(=O)c3ccccc3[N+](=O)[O-])cc2)s1	none
O=C(NC(=O)c1cccc(Cl)c1)OC[C@@H]1CCCN2CCCCC12 (some centres undefined)	none
COc1ccc(Cl)cc1NC(=O)CSc1nnc(Cc2ccc(C)cc2)c(=O)[nH]1	rCAG binder 75.3
O=c1c2c([N+](=O)[O-])cc([N+](=O)[O-])cc2sn1-c1ccc(Br)cc1	NadD block 30.0 (no result: rCAG binder, MsrA inhibitor)
CCCS(=O)(=O)NC(=O)C1(C)CCN(C(=O)c2c(C)noc2C)C1 (centres undefined)	none
COc1cc(-c2nnc(SCC3(c4ccccc4)OCCO3)o2)cc(OC)c1OC	none
CC12CCC(C(N)C1=O)C2(C)C (centres undefined)	none
